Assay results: PubChem BioAssay AID720708 (National Center for Advancing Translational Sciences (NCATS), 2013)
Out of some 360,000 compounds screened, about 660 (0.18%) were called active. Inconclusive results (about 2%) are left out. What follows is part of a selection rich in actives, with near analogues and random picks from the rest. Values without a mark were called inactive. The call rests on the fitted dose curve; in most records, active means well fitted inhibition curve with a large enough effect; inconclusive means small, poorly fitted or top-dose-only effect; inactive means no such curve, though single readings can be large or run the other way.

Biological target: Rap guanine nucleotide exchange factor 4 (Homo sapiens) (UniProt Q8WZA2)
Sequence (Q8WZA2 whole entry, looked up): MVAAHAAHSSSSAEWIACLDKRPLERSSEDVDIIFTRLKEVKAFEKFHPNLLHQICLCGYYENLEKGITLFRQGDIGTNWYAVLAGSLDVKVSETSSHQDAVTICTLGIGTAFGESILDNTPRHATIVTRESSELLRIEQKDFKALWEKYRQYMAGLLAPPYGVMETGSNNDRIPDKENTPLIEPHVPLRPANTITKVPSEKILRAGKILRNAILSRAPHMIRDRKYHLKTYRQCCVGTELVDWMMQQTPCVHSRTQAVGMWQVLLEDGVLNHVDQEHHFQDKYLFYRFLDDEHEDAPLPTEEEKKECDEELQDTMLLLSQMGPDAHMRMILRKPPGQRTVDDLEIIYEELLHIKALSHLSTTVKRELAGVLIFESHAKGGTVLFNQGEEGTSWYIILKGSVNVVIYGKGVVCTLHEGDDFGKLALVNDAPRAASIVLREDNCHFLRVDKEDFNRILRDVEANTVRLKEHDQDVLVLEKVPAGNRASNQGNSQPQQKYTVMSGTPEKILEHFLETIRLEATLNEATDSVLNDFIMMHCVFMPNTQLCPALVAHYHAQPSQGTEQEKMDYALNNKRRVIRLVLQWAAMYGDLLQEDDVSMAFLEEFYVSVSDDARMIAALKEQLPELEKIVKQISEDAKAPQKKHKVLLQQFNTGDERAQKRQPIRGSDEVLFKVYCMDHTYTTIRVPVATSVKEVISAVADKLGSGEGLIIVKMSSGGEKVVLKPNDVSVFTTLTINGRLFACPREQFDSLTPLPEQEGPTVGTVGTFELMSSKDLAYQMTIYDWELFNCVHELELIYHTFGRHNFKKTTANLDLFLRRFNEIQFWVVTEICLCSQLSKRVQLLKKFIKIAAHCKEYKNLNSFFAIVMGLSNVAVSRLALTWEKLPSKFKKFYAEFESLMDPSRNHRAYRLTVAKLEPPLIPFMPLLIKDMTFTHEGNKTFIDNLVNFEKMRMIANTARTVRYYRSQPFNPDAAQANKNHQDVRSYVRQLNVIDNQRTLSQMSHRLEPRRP
Assay: qHTS for Antagonist of cAMP-regulated guanine nucleotide exchange factor 2 (EPAC2): primary screen; further: nearly all actives have a fitted effect of over 45% in size
Settings: EPAC2 GEF exchange of Rap1B-BODIPY-GDP, fluorescence; series mostly up to 114 µM; activity, negative = inhibition: at the top concentration
Text: In multi-cellular eukaryotic organisms, the effects of cAMP are transduced by two ubiquitously-expressed intracellular cAMP receptors, the classic protein kinase A/cAMP-dependent protein kinase (PKA/cAPK) and the more recently discovered exchange protein directly activated by cAMP/cAMP-regulated guanine nucleotide exchange factor (EPAC/cAMP-GEF). Both PKA and EPAC are ubiquitously expressed in all tissues, and an increase in intracellular cAMP levels will lead to the activation of both PKA and EPAC. Therefore, careful dissections of the individual role and relative contribution of EPAC and PKA within the overall cAMP signaling in various model systems are critical for further elucidating the mechanism of cAMP signaling. To date no EPAC-specific antagonists and agonist, as well as isoform-specific agonists have been reported, and developing EPAC-specific pharmacological probes to determine the physiological functions that EPAC play in the overall cAMP-mediated signaling remains a major challenge within the research field. Furthermore, identified regulators of EPAC may lead to new mechanism-based therapeutic strategies specifically targeting the EPAC / cAMP-signaling components as EPAC has been implicated to play important roles in major human pathological conditions such as diabetes, heart disease, and cancer.
This qHTS will be used to screen the Molecular Libraries Small Molecule Repository (MLSMR) as a concentration-titration series using the NCGC unique quantitative screening (qHTS) platform to find inhibitors for EPAC2. In addition, this assay will also be used as a counterscreen for the EPAC1 qHTS. This fluorescent based assay is developed and validated for EPAC2 that measures exchange using EPAC effector Rap1 complex with BODIPY-GDP, a GDP analog with a tethered fluorophores. Inhibitors are identified by monitoring the change in fluorescence signal as the exchanged free BODIPY-GDP has a reduced fluorescence compared to Rap1-bound BODIPY-GDP. Decrease in signal (inhibition) is the desired outcome for the EPAC2 antagonist while no activity in this assay is desired for the EPAC1 antagonist counterscreen.
NIH Chemical Genomics Center [NCGC]
NIH Molecular Libraries Probe Centers Network [MLPCN]
Assay Submitter (PI): Xiaodong Cheng, The University of Texas, Medical Branch
Briefly, three uL of reagents (100 nM EPAC2, 250 nM RAP1B-BODIPY-GDP, 50 uM GDP) were dispensed into a 1536-well Greiner black solid-bottom medium binding assay plate. Controls and test compounds (23 nL) were transferred to the plate via a Kalypsys pin tool equipped with a 1536-pin array. The plates were centrifuged at 1,000 rpm for 15 seconds followed by 5 minute incubation at room temperature. The assay plates were read at 5 minute intervals for 30 minutes in the ViewLux plate reader using 480nm excitation and 540nm emission filters. The results were normalized to the agonist positive control ATA and DMSO.
On the % scale 0 is the no-effect control and ±100 the full control effect; potency means the concentration at half of the fitted maximal effect.

SMILES | activity, negative = inhibition | Potency
CCC1CCCCN1CCNS(=O)(=O)c1ccc2c(c1)CCN2C(C)=O (stereo unspecified) | -1.86% | 
N#CC(C(N)=O)=C1CCC2(CC1)OCCCCO2 | -0.483% | 
Cc1cc(C)nc(SC2CCCCC2NS(=O)(=O)c2ccc(Cl)cc2)n1 (stereo unspecified) | -5.29% | 
CNC(=O)c1csc(Cc2c(Cl)sc3ccc(Cl)cc23)n1 |  | 8.91 µM (active)
COc1ccccc1NC(=O)N1CCCC1C(=O)NCc1cccs1 (stereo unspecified) | 0.017% | 
Cc1cc(NC(=O)CN2CCC(O)(c3cccc(F)c3)CC2)no1 | -3.78% | 
C[C@H](CO)N1C[C@H](C)[C@@H](CN(C)C(=O)c2cnccn2)Oc2ncc(Br)cc2C1=O | 6.89% | 
COCc1cccc(-c2csc(C(O)c3ccc(F)cc3)n2)c1 (stereo unspecified) | -6.83% | 
CCC1Nc2ncnc(N3CCN(c4ccccc4)CC3)c2N(Cc2ccc(Cl)cc2)C1=O (stereo unspecified) | -9.37% | 
Cc1ccc(C(=O)N[C@H](C(=O)N2CCN(c3ncccn3)CC2)C(C)C)cc1 | 38.4% | 
COc1ccc(NC(=O)C(C)N2c3cccc4cccc(c34)S2(=O)=O)c(OC)c1 (stereo unspecified) | -3.13% | 
CCC(=O)NC(Nc1cc(C)ccn1)(C(F)(F)F)C(F)(F)F | -5.15% | 
Cc1oc2cc(Br)c(O)c(Br)c2c1C(=O)c1ccccc1 |  | 28.2 µM (active)
N#Cc1c(-c2ccccc2)nc(SCc2cccc(C(F)(F)F)c2)[nH]c1=O |  | 39.8 µM (active)
C[C@@H]1CN([C@@H](C)CO)S(=O)(=O)c2ccc(C#Cc3cccc(F)c3)cc2O[C@H]1CN(C)S(=O)(=O)c1cn(C)cn1 |  | inactive
FC(F)(F)c1cccc(-c2nc3ccccc3n2C(c2ccccc2)c2nc3ccccc3[nH]2)c1 (stereo unspecified) | 4.94% | 
C#CCOCCOCCOCCNc1nc(N2CCN(C(=O)CCCCCCCCCCNC(=O)[C@H]([C@@H](C)CC)n3cc(CCCCN=C(N)N)nn3)CC2)nc(N2CCN(C(=O)CCCCCCCCCCNC(=O)[C@H](CO)n3cc(CCCSC)nn3)CC2)n1 |  | 50.1 µM (active)
C#CCOCCOCCOCCNc1nc(N2CCN(C(=O)[C@H](CCCCN)n3cc([C@@H](N)C(C)CC)nn3)CC2)nc(N2CCN(C(=O)[C@H](Cc3ccc(O)cc3)n3cc([C@@H](N)C(C)CC)nn3)CC2)n1 (stereo partly specified) | 8.26% | 
COc1cc(C(=O)NC2CCN(C)CC2)ccc1Nc1ncc2c(n1)N(C1CCC(O)CC1)CCC(=O)N2C (stereo unspecified) | 5.33% | 
CSc1ncccc1C(=O)OCc1ccc(Br)cc1 | -18.6% | 
COC(=O)[C@]12CCCCC=C1N(CCC1=CCCCC1)C(=O)[C@H](CC(=O)N1CCSCC1)C2 | 9.02% | 
CCN1CCCC1CNC(=O)c1ccc2c(c1)NC(=O)/C(=C\c1ccccc1F)S2 (stereo unspecified) | 11.4% | 

SMILES | activity, negative = inhibition | Potency
COc1ccc(N(C)S(=O)(=O)c2cccc3nsnc23)cc1 | -26% | 
Cc1ccc2nc(NC(=O)CSc3nc(=O)n(CCCN(C)C)c4c3CCC4)sc2c1 |  | 79.4 µM (active)
CC(C)OC(=O)c1sc2nc3c(cc2c1N)C(=O)CCC3 | 7.66% | 
CCc1nn(CCCC(=O)Nc2ccc(C)c(C)c2)c(=O)c2cc3occc3n12 | -2.6% | 
CC1CCCN(C(C(=O)Nc2ccc(C(C)C)cc2)c2ccc3c(c2)OCO3)C1 (stereo unspecified) | 11.7% | 
O=C(CSc1n[nH]c(-c2cccs2)n1)N1CCCCC1 | 6.58% | 
C#CCOCCOCCOCCNc1nc(N2CCN(C(=O)C([C@@H](C)CC)n3cc(C(N)COC(=O)C(F)(F)F)nn3)CC2)nc(N2CCN(C(=O)[C@H](CCCCN)n3cc(C(N)CC(C)C)nn3)CC2)n1 (stereo partly specified) | 4.15% | 
CCOC(=O)c1cc(S(=O)(=O)NCCc2ccc(OC)c(OC)c2)cn1C | -4.79% | 
CCOC(=O)[C@]12CCCC=C1N(CCC1=CCCCC1)C(=O)[C@H](CC(=O)NCCCCc1ccccc1)C2 | -10.5% | 
O=C(O)c1ccccc1N=N/C(=N/Nc1cc(S(=O)(=O)O)ccc1O)c1ccccc1 |  | 50.1 µM (active)
CCOc1ccccc1Oc1cn[nH]c1-c1ccc(OC)cc1O | -10.8% [at 57.1 µM] | 
COc1c(F)c(F)c(-c2csc(N)n2)c(F)c1F | 1.67% | 
COc1ccc(CN(C)C(=O)CC(c2ccccc2)c2ccccc2)cc1 |  | 50.1 µM (active)
COc1ccc(OCCCC(=O)Nc2cccc(S(=O)(=O)N3CCCCCC3)c2)cc1 | -11.7% | 
O=C(O)CCCN1C(=O)C2C3c4ccccc4C(c4ccccc43)[C@@H]2C1=O (stereo partly specified) | 6.33% | 
Brc1ccc2c(c1)[C@H]1OCC[C@H]1[C@@H](c1cccs1)N2 | -14.1% | 
Cn1ccc(=Nc2ccc(NC(=O)c3ccc(N=c4ccn(C)c5ccc([N+](=O)[O-])cc45)cc3)cc2)cc1 |  | 22.4 µM (active)
COC(=O)c1sccc1NC(=O)c1ccc(Cl)cc1 | 5.53% | 
CC(C)OC(=O)Cn1nc(C(F)(F)F)c2c1CCCC2 | -0.377% | 
CC(C)c1ccc(NC(=O)CCN2C(=O)c3ccc([N+](=O)[O-])cc3C2=O)cc1 | 4.46% | 
C=C1C(=O)OC2C1CCC(C)=CCCC1(C)OC21 (stereo unspecified) | 5.97% | 
CN(C)c1ccc(NC(=O)c2ccncc2)c2ccccc12 | 4.4% | 

SMILES | activity, negative = inhibition | Potency
Cc1cccc(C)c1NC(=O)C(c1ccc(C(F)(F)F)cc1)n1c(=O)c(-c2ccco2)nc2ccccc21 (stereo unspecified) | -16.5% | 
COc1ccc(CNC(=O)C(=O)NCC2OCCN2C(=O)c2ccc(OC)cc2)cc1 (stereo unspecified) | -3.12% | 
CCCCCNC(=O)C(c1ccc(OC)cc1)n1c(=O)c(-c2ccccc2)nc2ccccc21 (stereo unspecified) | -4.54% | 
Cc1ccc(-n2ncc3c2CC(C)(C)CC3NC(=O)CCc2cnn(C)c2)cc1 (stereo unspecified) | -0.921% | 
C=C1C2C[C@H](O)C(C)(C)[C@@]2(O)[C@H](O)C[C@]23C[C@@](C)(O)[C@H](CC[C@H]12)[C@H]3O (stereo partly specified) | -2.34% | 
COCCn1nnnc1CN1CCC(NC(=O)Nc2cccc(OC)c2)CC1 | 1.59% | 
Cc1ccc(C(C(=O)NC2CCCCC2)N(C(=O)c2csnn2)C2CC2)o1 (stereo unspecified) | -3.05% | 
CC(C)N(C(=O)Cn1cc(S(=O)(=O)CC(=O)N2CCOCC2)c2ccccc21)C(C)C | 1.79% | 
COC(=O)C[C@@H]1C=C[C@@H](NS(=O)(=O)c2cccc(OC)c2)[C@@H](CO)O1 | -11% | 
CCOC(=O)N1CCN(C(=O)CSc2nc(C)nc3c2c(=O)n(C)c(=O)n3C)CC1 | -1.46% | 
CC1(C)OC(=O)C2=C(C[C@@H](C3CCCC3)O[C@@H]2c2ccc(Cl)cc2)O1 | -4.79% | 
O=C(Nc1ccccc1-c1nnn(CC(=O)N2CCCc3ccccc32)n1)c1cccc(Cl)c1 | -0.482% | 
C=CCSC(CC)(CC)C(N)=O | 4% | 
CC(=O)CSc1nc(CCc2ccccc2)c(C#N)c(=O)[nH]1 | 5.04% | 
Cc1[nH]c2ccccc2c1C(=O)c1cc([C@H](NC(=O)OC(C)(C)C)C(C)C)sc1N | -19.1% | 
CCN(c1ccccc1)S(=O)(=O)c1ccc2[nH]c(=O)[nH]c2c1 | -7.42% | 
COCOCCn1cc(CN2CCS(=O)(=O)N(Cc3ccc(-c4cccc(N(C)C)c4)cc3)C(CC(C)C)C2=O)nn1 (stereo unspecified) | -4.15% | 
C#CCOCCOCCOCCNc1nc(N2CCN(C(=O)C([C@@H](C)O)n3cc([C@@H](N)CCCCN)nn3)CC2)nc(N2CCN(C(=O)[C@H](CCCCN)n3cc(CN)nn3)CC2)n1 (stereo partly specified) | -4.66% | 
COc1ccc(-c2cn[nH]c2-c2ccc(OC)cc2)cc1 | -25.6% | 
CCOC(=O)C1C(C)C(C(C)(C)C)N(S(=O)(=O)c2ccc(C)cc2)C1c1ccccc1 (stereo unspecified) | -18.2% | 
O=C(O)c1ccc(/C=C2\SC(=S)N(NC(=O)c3ccc(Br)cc3)C2=O)cc1 | 5.01% | 
COc1ccc(/C=C2\SC(=N)N(c3ccc(F)cc3)C2=O)cc1 | 0.0047% | 

SMILES | activity, negative = inhibition | Potency
CN(CC1CCCO1)S(=O)(=O)c1ccc(C(=O)Nc2ccc([N+](=O)[O-])cc2)cc1 (stereo unspecified) | -8.12% | 
O=C(NCCCn1ccnc1)/C(=C\c1ccccc1F)NC(=O)c1ccccc1 | -3.25% | 
O=C(Nc1cc(Cl)ccc1N1CCOCC1)c1ccc(N2CCCC2=O)cc1 | 0.558% | 
CC(C)(C)NC(=O)C(CCc1ccccc1)n1c(=O)c(-c2ccccc2)nc2ccccc21 (stereo unspecified) | 1.14% | 
CC1CCCC(NC(=O)CN2CCN(Cc3ccc(Cl)cc3)C2=O)C1C (stereo unspecified) | -0.841% | 
CCN1CCN(C(=O)c2cc3cc4ccc(OC)cc4nc3s2)CC1 | -2.76% | 
COCOCCn1cc(CN2CCS(=O)(=O)N(Cc3ccc(-c4ccccc4)cc3)C(CC(C)C)C2=O)nn1 (stereo unspecified) |  | 10 µM (active)
COc1ccc(-c2ccc(CN3C(CC(C)C)C(=O)N(Cc4cn(CC5CCCCC5)nn4)CCS3(=O)=O)cc2)cc1 (stereo unspecified) | 4.18% | 
COC(=O)c1ccc2nc(-c3cccc(Br)c3)c(Cc3ccc(OC)cc3C)n2c1 | -6.84% | 
N#CCOc1ccc(C2=NO[C@@H]3[C@@H]4C[C@@H]([C@H]5C(=O)N(c6ccc7c(c6)OCO7)C(=O)[C@@H]45)[C@H]23)cc1 | -9.46% | 
CCC(CC)C(C(=O)NC1CCCC1)N1CCN(c2cc(C)nc3ccccc23)CC1 (stereo unspecified) | 0.749% | 
COc1ccc(NC(=O)CNC(=O)Cn2ccc3ccccc3c2=O)c(OC)c1 | 3.29% | 
CCOC(=O)[C@]12CCCC=C1N(CCC1=CCCCC1)C(=O)[C@H](CC(=O)N1CCN(C(=O)c3ccco3)CC1)C2 | -0.87% | 
CC1(C(=O)Nc2ccc3c(c2)OCCO3)CN(S(C)(=O)=O)CC(=O)N1Cc1cccc(F)c1 (stereo unspecified) | -11.3% | 
O=c1[nH]c(SCc2cccc(F)c2)nc2ccccc12 | 1.6% | 
O=C(COC(=O)c1cccc(Cl)c1Cl)NC1CCCCCC1 | 0.941% | 
CC1(C(=O)NCc2ccco2)Cc2c(-c3ccc4c(c3)OCO4)ccnc2O1 (stereo unspecified) | -0.756% | 
Cc1cc(NC(=O)Cn2nc(C(F)(F)F)c3c2CCCC3)no1 | 12.3% | 
CC(C)C[C@H]1CN([C@@H](CC(C)C)CN2CCC[C@@H]2CN2C(=O)C(=O)NC[C@@H]2Cc2ccccc2)C(=O)C(=O)N1CCc1ccccc1 | -25.2% | 
C#CCOCCOCCOCCNc1nc(N2CCN(C(=O)[C@H](CO)n3cc([C@@H](N)C(C)C)nn3)CC2)nc(N2CCN(C(=O)[C@H](CCC(=O)O)n3cc([C@@H](N)[C@H](C)CC)nn3)CC2)n1 | 5.29% | 
